# Assay results taken from PubChem BioAssay AID1117319 (Southern Research Institute, 2015).
# “And” between values parts separate entries of the source, which are not always exact repeats. Equal values may be shown once. Among all 260,000 compounds or so, about 1,500 (0.58%) were called active. About 5% were inconclusive and are not listed.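 The calls were made as follows: active = inhibition above a set limit at one or more doses, reproduced on every date tested; inconclusive = results disagree between test dates, or hit never tested in dose response; inactive = the rest.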 Not all results are given here. Entries with a potency or affinity are not part of this list.
# Biological target: Virion infectivity factor (Human immunodeficiency virus type 1 group M subtype B (isolate BH10)) + Virion infectivity factor (Human immunodeficiency virus type 1 group M subtype B (isolate BRU/LAI)) + Virion infectivity factor (Human immunodeficiency virus type 1 group M subtype B (isolate PCV12)) + Virion infectivity factor (Human immunodeficiency virus type 1 group M subtype B (isolate HXB2)) + DNA dC->dU-editing enzyme APOBEC-3G (Homo sapiens) (UniProt P69720+P69721+P69722+P69723+Q9HC16)
# Assay: inhibitors of Vif binding to APOBEC3G peptide, primary screen, biochemical, TR-FRET, GST-Vif 1-94, biotin-A3G peptide, dose response retest (AID 1117319);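 also: Vif residues 1-94 fused to GST binding biotinylated APOBEC3G peptide 110-148; 0% = full assay without inhibitor and 100% = GST in place of GST-Vif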
# Details: hits give high values
row,Compound,inhibition
1,COc1cccc(CNS(=O)(=O)c2ccc3c(c2)CCN3C(=O)C2CC2)c1,5.57% (inactive)
2,CCCC(NC(=O)CCc1c(C)c2cc3c(-c4ccccc4)coc3cc2oc1=O)C(=O)O (configuration not stated),-3.65% (inactive)
3,O=c1cc(O)n(-c2ccccc2)c(=S)[nH]1,30.2% (inactive)
4,O=c1cc(O)n(-c2ccc(Cl)cc2)c(=S)[nH]1,-0.58% (inactive)
5,CC(C)[C@H](NC(=O)c1c(F)cccc1F)C(=O)OCC(=O)NC(=O)NC1CCCC1,-7.96% (inactive)
6,Cc1ccccc1S(=O)(=O)c1c(C)cc(C)n(C)c1=O,6.26% (inactive)
7,Cc1cccc(C(=O)NNS(=O)(=O)c2ccc(F)cc2)c1,-1.42% (inactive)
8,O=C(N/N=C/c1cccc([N+](=O)[O-])c1)c1cccc2cc[nH]c12,-4.35% (inactive)
9,CC1=C(C(N)=O)C(c2cccs2)n2nc(-c3cccc(C)c3)nc2N1 (configuration not stated),10.3% (inactive)
10,CC1=C(C(=O)Nc2ccccc2F)C(c2ccsc2)C2=C(CC(C)(C)CC2=O)N1 (configuration not stated),0.63% (inactive)
11,COC(=O)C1=C(C)NC2=C(C(=O)CC(c3cccs3)C2)C1c1ccsc1 (configuration not stated),3.51% (inactive)
12,Cc1ccc(-c2cc(C(=O)OCC(=O)N(C)C3CCS(=O)(=O)C3)c3ccccc3n2)c(C)c1 (configuration not stated),5.39% (inactive)
13,CN(C(=O)COC(=O)c1cc(-c2ccc(Cl)s2)nc2ccccc12)C1CCS(=O)(=O)C1 (configuration not stated),-9.51% (inactive)
14,CCNC(=O)COC(=O)c1cc(-c2ccc(OC)cc2)nc2ccccc12,17.1% (inactive)
15,Cc1cccc(C)c1NC(=O)COC(=O)c1cccnc1,0.67% (inactive)
16,CCCn1c(N)c(N(CCOC)C(=O)c2cc(-c3ccco3)nc3ccccc23)c(=O)[nH]c1=O,22.8% (inactive)
17,O=C(COC(=O)c1cc(-c2cccnc2)nc2ccccc12)Nc1ccc(F)cc1F,-4.09% (inactive)
18,CCCCN(C(=O)c1cc(-c2ccco2)nc2ccccc12)c1c(N)n(CCCC)c(=O)[nH]c1=O,22.2% (inactive)
19,O=C(COC(=O)c1cc(-c2ccco2)nc2ccccc12)NCc1ccccc1,27.6% (inactive)
20,COc1ccc(-c2nnc(SCC(N)=O)n2N)cc1,-2.53% (inactive)
21,O=[N+]([O-])c1ccc(/C=N/N2CCN(c3ccncc3S(=O)(=O)N3CCCCC3)CC2)cc1,-3.38% (inactive)
22,O=C(c1cccc2ccccc12)C1CCCN(C(=O)C2CCOCC2)C1 (configuration not stated),3.16% (inactive)
23,CCn1c(SCC(=O)Nc2sc3c(c2C#N)CCCC3)nnc1-c1ccco1,3.19% (inactive)
24,COc1cccc(NC(=S)NCCc2ccccn2)c1,-0.67% (inactive)
25,Cc1ccc(N2CC(C(=O)OCC(=O)c3c(N)n(CC(C)C)c(=O)n(C)c3=O)CC2=O)cc1 (configuration not stated),-1.07% (inactive)

row,Compound,inhibition
1,COC(=O)CSc1cc(C)nc(NC(C)=O)n1,3.6% (inactive)
2,CC(C(=O)OCC(=O)Nc1ccc2c(c1)OCO2)N1C(=O)c2ccccc2C1=O (configuration not stated),5.56% (inactive)
3,CCN(CC)S(=O)(=O)c1cccc(C(=O)N[C@H](C(=O)OCC(N)=O)C(C)C)c1,19% (inactive)
4,CC(C)c1ccc(C(=O)OCC(=O)c2c(N)n(C)c(=O)n(C)c2=O)cc1,2% (inactive)
5,Clc1c(-c2ccccc2)nnn1-c1ccccc1,-12% (inactive)
6,Cc1cc(C(=O)N2CCN(c3cccc(Cl)c3)CC2)c(C)o1,-5.08% (inactive)
7,CCOC(=O)C1CCCN(C(=O)c2cc(-c3ccc(C)cc3)nc3ccccc23)C1 (configuration not stated),10.1% (inactive)
8,Cc1cc(C(=O)OCC(=O)NCc2ccc3c(c2)OCO3)c2ccccc2n1,-5.38% (inactive)
9,O=C(OCC(=O)N1CCN(C(=O)c2ccco2)CC1)c1cc(-c2ccc(F)cc2)nc2ccccc12,-2.07% (inactive) and -4.96% (inactive)
10,O=C(OCC(=O)N1CCN(C(=O)c2ccco2)CC1)c1cc(-c2ccccc2)nc2ccccc12,-3.01% (inactive)
11,CCOC(=O)C1CCCN(C(=O)c2cc(-c3ccccc3)nc3ccccc23)C1 (configuration not stated),-11.1% (inactive)
12,O=C(COC(=O)c1ccco1)NCc1ccc2c(c1)OCO2,18.2% (inactive)
13,O=C(Nc1ccc2oc(-c3cccnc3)nc2c1)c1cc2ccccc2o1,20.3% (inactive)
14,COc1ccc(-n2nnc3c(=O)n(Cc4cc(C)ccc4C)cnc32)cc1,-0.91% (inactive)
15,CCN(CC)CCNC(=O)c1cc([N+](=O)[O-])c(N(C)C)cc1OC,12.4% (inactive)
16,COc1ccccc1NC(=S)NCCSc1ccc(C)cc1,9.9% (inactive)
17,O=C1/C(=C/c2cccc(Br)c2)SC(=S)N1CCC(=O)N(CCO)c1ccccc1,-10.6% (inactive)
18,Cc1ccc(S(=O)(=O)N2CCCCC2)cc1C(=O)NCCCN1CCOCC1,1.73% (inactive)
19,Cc1cc(C)c(S(=O)(=O)NCC2CCC(C(=O)NCCCN3CCOCC3)CC2)c(C)c1 (configuration not stated),3.66% (inactive)
20,COc1ccc(S(=O)(=O)NCC2CCC(C(=O)N3CCC4(CC3)OCCO4)CC2)cc1 (configuration not stated),0.18% (inactive) and -4.29% (inactive)
21,Cc1ccc(-n2nc3c(c2NC(=O)c2ccccc2Br)CS(=O)C3)cc1 (configuration not stated),0.72% (inactive)
22,O=c1[nH][nH]c(C(F)(F)F)c1/C=N/N1CCOCC1,-7.03% (inactive)
23,C/C(=N\Nc1ccc(Cl)c(C(=O)O)c1)c1cccs1,-4.46% (inactive)
24,C/C(=N\Nc1ccc(Cl)c(C(=O)O)c1)c1ccccn1,-6.06% (inactive)
25,COC(=O)C1=C(C)NC(=O)/C1=C\c1ccc2c(c1)OCO2,16% (inactive)

row,Compound,inhibition
1,CCOc1cc(/C=C2\C(=O)N(Cc3ccco3)C(C)=C2C(=O)OC)ccc1O,24.1% (inactive)
2,COC(=O)C1=C(O)/C(=C\c2cc(C)n(-c3ccccc3F)c2C)N=C1C,25.1% (inactive)
3,COC(=O)C1=C(C)N(C)C(=O)/C1=C\c1ccco1,9.7% (inactive)
4,COC(=O)C1=C(C)NC(=O)/C1=C\c1cc(C)n(-c2c(C)cccc2C)c1C,22.2% (inactive)
5,COC(=O)C1=C(C)N(Cc2ccco2)C(=O)/C1=C\c1ccc([N+](=O)[O-])cc1,-12.1% (inactive)
6,COC(=O)C1=C(C)NC(=O)/C1=C\N(C)C,5.9% (inactive)
7,CCN1C(=O)/C(=C\c2cccs2)C(C(=O)OC)=C1C,2.01% (inactive)
8,CC(Sc1ncccn1)C(=O)Nc1ccc2c(c1)OCCO2 (configuration not stated),-5.22% (inactive)
9,Nc1cc(S(=O)(=O)Nc2ccc(Cl)cc2)ccc1N1CCOCC1,0.79% (inactive)
10,COc1ccccc1Nc1nnc(SCC(=O)NC2CCCC2)s1,-10.8% (inactive)
11,O=C(CCCOc1ccccc1)N1CCN(C(=O)c2ccco2)CC1,-5.18% (inactive)
12,Cc1ccc(-c2nnc(-c3ccncc3)n2-c2ccc(C)cc2)cc1,-0.95% (inactive)
13,C=CCN1C(=O)/C(=C\c2cccs2)C(C(=O)OC)=C1C,0.55% (inactive)
14,COC(=O)C1=C(C)N(CC(C)C)C(=O)/C1=C\c1cccs1,2.91% (inactive)
15,O=C(Nc1ccccc1)c1ccc(Cn2cc(C(F)(F)F)ccc2=O)cc1,-1.59% (inactive)
16,O=S(=O)(NCc1ccccn1)c1ccc2c(c1)OCCO2,-0.75% (inactive)
17,CCOc1ccc(C(=O)NCC(=O)NCC(c2ccco2)N2CCCCC2)cc1 (configuration not stated),-8.81% (inactive)
18,CC[n+]1c(/C=C2\C=C(C)CC(C)(C)C2)sc2ccccc21,25.8% (inactive)
19,CC[n+]1c(/C=C2\C=C(C)CC(C)C2)sc2ccccc21 (configuration not stated),26% (inactive)
20,CCCCOc1ccc(/C=c2\sc3ncnn3c2=O)cc1,6.23% (inactive)
21,CCSc1nc2c(sc3nc(C)cc(C)c32)c(=O)[nH]1,-3.63% (inactive)
22,CCOCCCNC(=O)C(NC(=O)C1CCC(=O)N1)c1ccc(C)cc1 (configuration not stated),8.49% (inactive)
23,C#CC(C)OC(=O)Nc1cnccc1C(F)(F)F (configuration not stated),31.2% (inactive)
24,CC(C)CC(=O)Nc1ccc(N2CCOCC2)cc1,-0.35% (inactive)
25,O=C(CN1C(=O)C(=O)N(C2CCCC2)C1=O)Nc1ccc(N2CCOCC2)cc1,-7.86% (inactive)

row,Compound,inhibition
1,COc1cccc(N2C(=O)CC(Nc3ccc(N4CCOCC4)cc3)C2=O)c1 (configuration not stated),27.7% (inactive)
2,O=C1CC(Nc2ccc(N3CCOCC3)cc2)C(=O)N1c1ccccc1 (configuration not stated),16.9% (inactive)
3,COc1ccc(NC2CC(=O)N(C(C)C)C2=O)cc1 (configuration not stated),1.77% (inactive)
4,Cc1ccc(NC2CC(=O)N(c3ccc(N4CCCCC4)cc3)C2=O)cc1 (configuration not stated),25.5% (inactive)
5,O=C1CC(Nc2ccccc2)C(=O)N1c1ccc(N2CCOCC2)cc1 (configuration not stated),29% (inactive)
6,Cc1ccc(CN2C(=O)CC(Nc3ccc(N4CCOCC4)cc3)C2=O)cc1 (configuration not stated),4.98% (inactive)
7,COc1cccc(CC(NC(C)=O)C(=O)NC2CCN(S(=O)(=O)c3ccc(F)cc3)CC2)c1OC (configuration not stated),-17.6% (inactive)
8,CCCCn1c(N)c(N(CCOC)C(=O)CCCc2nc3ccccc3c(=O)[nH]2)c(=O)[nH]c1=O,-0.43% (inactive)
9,COc1ccc(CC(=O)NCCS(=O)(=O)N2CCN(c3ccccc3OC)CC2)cc1,-3.77% (inactive)
10,CCOc1ccc(CCNC(=O)COC(=O)Cc2c[nH]c3ccccc23)cc1OCC,2.44% (inactive)
11,CCOCCCNCc1cccc(OC)c1,-0.48% (inactive)
12,CN1CCN(S(=O)(=O)c2ccc(Oc3ccc(Br)cc3F)nc2)CC1,-0.65% (inactive)
13,COc1cccc(CC(=O)OCC(=O)c2cc(OC)ccc2OC)c1,18.9% (inactive)
14,Cc1cc(C)cc(N2CN=c3s/c(=C\c4ccco4)c(=O)n3C2)c1,3.97% (inactive)
15,CCC(=O)Nc1c(C)cc(C)cc1Cl,1.1% (inactive)
16,CCNC1=C(Cl)C(=O)c2ccccc2C1=O,2.59% (inactive)
17,CC(=O)Nc1ccc(NC2=C(Cl)C(=O)c3ccccc3C2=O)cc1,11.5% (inactive)
18,O=C(Nc1ccc2cn[nH]c2c1)c1c(Cl)cccc1Cl,2.79% (inactive)
19,CCCC(=O)Nc1ccccc1NC(=O)CCC,16.5% (inactive)
20,O=C1C(Cl)=C(NC(=O)c2ccccc2)C(=O)C(Cl)=C1NC(=O)c1ccccc1,20.2% (inactive)
21,CN(C)c1ccc(NC2=C(Cl)C(=O)c3ccccc3C2=O)cc1,20.1% (inactive)
22,O=C1C(Cl)=C(Nc2ccccc2)C(=O)c2ccccc21,-1.3% (inactive)
